In PubChem BioAssay (Tox21):
Unmarked numbers belong to inactive results. Calls follow the shape of the full dose curve.

Assay: G protein-coupled receptor (GPCR) small molecule agonists, calcium flux assay: HEK293 wild type cell line counter screen (AID 1920065)
Conditions: HEK293 WT calcium flux, fluorescence, agonist mode; series mostly up to 57.6 µM; activation: at the top concentration
Procedure, shortened: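 Seed cells, incubate 18 h (37 C, 5% CO2); add calcium dye, 1 h at 37 C; pin-transfer compounds, ATP control or DMSO; read fluorescence 480/540 nm each second for 3 min.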
% is scaled to controls: 0 for no effect and ±100 for the full control effect.

Structure (SMILES) | activation
Nc1ccccc1Nc1ccccc1 | 3.06%
CC[C@H](C)C(=O)O[C@H]1C[C@H](O)C=C2C=C[C@H](C)[C@H](CC[C@@H](O)C[C@@H](O)CC(=O)O)[C@H]21 | 3.08%
CC(=O)c1ccc2c(c1)Cc1ccccc1-2 | -2.65%
Cn1c(=O)c2c(ncn2CC2OCCO2)n(C)c1=O | -0.221% [at 26.5 µM]
C=CCc1cc(S(=O)(=O)c2ccc(O)c(CC=C)c2)ccc1O | 0.82%
CCCCOc1ccc(CC(=O)NO)cc1 | -0.0979% [at 26.5 µM]
CC(C)=CC=O | -0.192%
O=C(O)c1cccnc1Nc1cccc(C(F)(F)F)c1 | -0.246% [at 26.5 µM]
O=C1CCc2cc(OCCCCc3nnnn3C3CCCCC3)ccc2N1 | 0.545% [at 26.5 µM]
CCC(C)(C)OC | -0.378%
CC(=O)CCC1=C(C)CCCC1(C)C | 0.163%
CCN1CCN(C(=O)N[C@@H](C(=O)N[C@@H]2C(=O)N3[C@@H]2SC(C)(C)[C@H]3C(=O)O)c2ccccc2)C(=O)C1=O | -0.0395% [at 26.5 µM]
CCCCCC(C)O (stereo not given) | -0.005%
CC(C)(C)C(O)/C=C/c1ccc2c(c1)OCO2 (stereo not given) | -0.0412% [at 26.5 µM]
CC1(C)O[C@@H]2C[C@H]3[C@@H]4C[C@H](F)C5=CC(=O)C=C[C@]5(C)[C@H]4[C@@H](O)C[C@]3(C)[C@]2(C(=O)CO)O1 | -0.925% [at 26.5 µM]
C=C(C)C(=O)OCc1ccccc1 | -0.0689%
O=C(Cl)c1cccc([N+](=O)[O-])c1 | 4.42%
CN1CC(=O)N2[C@H](c3ccc4c(c3)OCO4)c3[nH]c4ccccc4c3C[C@@H]2C1=O | -0.198% [at 26.5 µM]
CCCc1nc(C)c2c(=O)[nH]c(-c3cc(S(=O)(=O)N4CCN(CC)CC4)ccc3OCC)nn12 | -0.831% [at 26.5 µM]
COc1ccnc(CS(=O)c2nc3ccc(OC(F)F)cc3[nH]2)c1OC (stereo not given) | 1.54% [at 26.5 µM]
